Hits are enriched below; roughly 2.2% of the tested compounds scored in any of these assays.
CHO-K1 Ca PAM: nonselective activator or artifact in parental CHO-K1 calcium assay | ATP EC20, Fluo-8 calcium fluorescence; 0% at ATP EC20, 100% at ATP max | activation, % at 3 µM | actives 0.02% (n = 360,000) | AID 602247;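 active = activation above the run cutoff, the mean activation of all test compounds plus 3 SD, cut at about 40% in these data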;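 also: peak over basal fluorescence ratio in a 140 s read after ATP addition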
TMEM16A inh: blocks the mouse calcium-activated chloride channel TMEM16A; Q8BHY3; HEK293 TMEM16A/YFP iodide influx fluorescence, ionomycin; normalized B-score (activity score, 25-100; higher = stronger inhibition) at 10 µM; actives 1.2% (n = 310,000); AID 588511;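 active = ratio plate-corrected score three or more library SD toward inhibition, starting fluorescence score within five deviations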;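 also: score derived from kinetic fluorescence span divided by baseline fluorescence per well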
Target sequence (Q8BHY3 whole entry, looked up): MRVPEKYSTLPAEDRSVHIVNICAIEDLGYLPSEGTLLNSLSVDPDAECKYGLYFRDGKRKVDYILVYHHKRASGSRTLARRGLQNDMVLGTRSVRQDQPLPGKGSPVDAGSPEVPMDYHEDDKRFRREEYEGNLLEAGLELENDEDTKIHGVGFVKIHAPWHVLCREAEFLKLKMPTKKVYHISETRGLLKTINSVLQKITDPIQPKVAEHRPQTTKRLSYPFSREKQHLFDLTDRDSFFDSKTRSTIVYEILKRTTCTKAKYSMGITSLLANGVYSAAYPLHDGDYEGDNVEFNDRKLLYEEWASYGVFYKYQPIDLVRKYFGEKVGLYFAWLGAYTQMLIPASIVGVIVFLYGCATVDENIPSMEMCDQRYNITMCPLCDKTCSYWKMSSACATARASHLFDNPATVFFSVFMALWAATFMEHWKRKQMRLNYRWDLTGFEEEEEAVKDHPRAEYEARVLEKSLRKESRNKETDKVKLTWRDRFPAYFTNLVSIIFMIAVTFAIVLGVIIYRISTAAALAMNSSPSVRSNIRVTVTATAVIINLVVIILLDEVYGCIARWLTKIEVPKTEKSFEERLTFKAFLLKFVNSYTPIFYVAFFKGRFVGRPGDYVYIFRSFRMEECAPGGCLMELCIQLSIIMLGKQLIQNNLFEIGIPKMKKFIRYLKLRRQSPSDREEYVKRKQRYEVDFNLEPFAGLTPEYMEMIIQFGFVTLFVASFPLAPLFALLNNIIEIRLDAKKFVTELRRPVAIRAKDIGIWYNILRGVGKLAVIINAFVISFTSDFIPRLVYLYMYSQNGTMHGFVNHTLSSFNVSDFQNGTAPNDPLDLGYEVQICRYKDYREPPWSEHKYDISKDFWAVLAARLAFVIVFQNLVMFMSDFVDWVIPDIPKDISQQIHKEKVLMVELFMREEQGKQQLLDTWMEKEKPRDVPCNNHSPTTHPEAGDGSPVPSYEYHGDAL
CHO-K1 Ca antag: counter-screen for M1 antagonists: effect in parental CHO-K1 cells; inhibition, % at 3 µM; ATP-induced calcium, Fluo-8 fluorescence; actives 0.6% (n = 360,000); AID 602250;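 active = inhibition above a per-plate cutoff, the plate's mean sample inhibition plus 3 SD, cut at about 24% in these data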;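 also: 0% = DMSO plus EC80 ATP and 100% = DMSO alone without ATP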
ANO1 activ: activators or potentiators of mouse TMEM16A chloride channel | AID 623877 | HEK293 TMEM16A/YFP-H148Q/I152L, iodide quench fluorescence; stronger effect = lower value | actives 0.3% (n = 340,000) | Q8BHY3 | B-score at 10 µM;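 active = fluorescence-ratio B-score plate-corrected deviation score at least 3 library SD below zero, with starting fluorescence score within 5 deviations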;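 also: channel opened by trigger with iodide after compound preincubation; score built on the fluorescence ratio of max minus min over baseline; more negative score means more quench and so TMEM16A activation or potentiation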
NTR1 ag: NTR1 (human) agonism. NTR1-U2OS beta-arrestin-GFP spot imaging, agonist mode. actives 0.17% (n = 330,000). activation, % at 20 µM. P30989;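 active = activation at or above 40% of the spot to cytoplasm intensity ratio, with at least 20 cells analyzed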;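 also: 0% = DMSO without peptide and 100% = 100 nM NTR1 peptide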
CHO-K1 Ca ag: counter-screen for M1 agonists: effect in parental CHO-K1 cells; Fluo-8 calcium fluorescence; scaled to maximal ATP response, vehicle zero; activation, % at 3 µM; actives 0.48% (n = 360,000); in the data active = activation above about 15%;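 also: untransfected CHO-K1 host cells lacking M1 receptor as counterscreen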
* hit, by the source's call.

For Cc1ccc(S(=O)(=O)Nc2ccccc2-c2ccccc2NS(=O)(=O)c2ccc(C)cc2)cc1 the results were CHO-K1 Ca PAM 11.8, TMEM16A inh 100*, CHO-K1 Ca antag -9.9, ANO1 activ inactive, NTR1 ag 24.2 and CHO-K1 Ca ag 1.6.
Screening COc1ccc(NC(C)=O)cc1NC(C)c1nc2sc(C)c(C)c2c(=O)[nH]1 (stereo unspecified) returned CHO-K1 Ca PAM 13.8, TMEM16A inh inactive, CHO-K1 Ca antag -7.3, ANO1 activ inactive, NTR1 ag 0.8 and CHO-K1 Ca ag 16.7*.
Cc1cc2c(sc3ccccc32)c(C)n1 was read as CHO-K1 Ca PAM -3.1, TMEM16A inh inactive, CHO-K1 Ca antag -8.0, ANO1 activ inactive, NTR1 ag 0.7 and CHO-K1 Ca ag 0.2.
Screening FC(F)(F)c1cc(Cl)c2nc(-c3ccco3)c(Cc3ccccc3C(F)(F)F)n2c1 returned CHO-K1 Ca PAM 7.9, CHO-K1 Ca antag -6.3 and CHO-K1 Ca ag 2.2.
`O=S1(=O)CC(N2CCN(CCO)CC2)CN1Cc1cn(Cc2ccccc2C(F)(F)F)nn1` (stereo unspecified) gave CHO-K1 Ca PAM 2.2, CHO-K1 Ca antag 7.5 and CHO-K1 Ca ag 0.2.
`Cc1cc(C)cc(NC(=S)N(Cc2ccc(Br)cc2)Cc2ccc(C(=O)O)cc2)c1` gave CHO-K1 Ca PAM -10.3, TMEM16A inh 25*, CHO-K1 Ca antag -1.8, ANO1 activ inactive, NTR1 ag 0.0 and CHO-K1 Ca ag -0.1.
`COc1cc2c(cc1NCc1ccc3c(c1)OCO3)oc1ccccc12` gave CHO-K1 Ca PAM -6.8, TMEM16A inh inactive, CHO-K1 Ca antag 16.4, ANO1 activ inactive, NTR1 ag -3.3 and CHO-K1 Ca ag -0.4.
For CCOC(=O)C1(CCOc2ccccc2)CCN(Cc2cccc(-n3cccn3)c2)CC1 the results were CHO-K1 Ca PAM 2.5, TMEM16A inh 25*, CHO-K1 Ca antag -1.8, ANO1 activ inactive, NTR1 ag 9.7 and CHO-K1 Ca ag 6.0.
`CCn1cc(S(=O)(=O)CC(=O)Nc2ccc(C)cc2)c2ccccc21` gave CHO-K1 Ca PAM -7.7, TMEM16A inh inactive, CHO-K1 Ca antag 26.7*, ANO1 activ inactive, NTR1 ag -2.1 and CHO-K1 Ca ag 0.1.
`COc1cc(C(=O)Nc2scc(-c3ccc(Br)cc3)c2C(=O)O)cc(OC)c1OC` gave CHO-K1 Ca PAM -7.1, TMEM16A inh 100*, CHO-K1 Ca antag 0.5, ANO1 activ inactive, NTR1 ag 2.7 and CHO-K1 Ca ag 0.3.
`COc1ccc(NC(=S)NNc2ccc([N+](=O)[O-])cc2S(=O)(=O)Nc2ccc(C)cc2C)cc1` gave CHO-K1 Ca PAM 6.4, TMEM16A inh 100*, CHO-K1 Ca antag 6.4, ANO1 activ inactive, NTR1 ag 2.2 and CHO-K1 Ca ag 6.0.
Screening CC(C)(C)NC(=O)C1(C)CCC(=O)N1CCCn1ccnc1 (stereo unspecified) returned CHO-K1 Ca PAM 0.8, CHO-K1 Ca antag 2.2 and CHO-K1 Ca ag 0.3.
Screening CCCCN1C(=O)C(CC(=O)NC2CCCC2)CC(C(=O)N(CC)CC)=C1C (stereo unspecified) returned CHO-K1 Ca PAM -3.6, CHO-K1 Ca antag 26.2* and CHO-K1 Ca ag -0.5.
`O=C(O)CCCn1cc(NC(=O)c2c(F)cccc2F)cn1` gave CHO-K1 Ca PAM -3.5, TMEM16A inh inactive, CHO-K1 Ca antag 15.2, ANO1 activ inactive, NTR1 ag -0.7 and CHO-K1 Ca ag 16.4*.
Screening C/C(=N\OCC(=O)Nc1ccc(F)c(F)c1F)c1cc2ccccc2o1 returned CHO-K1 Ca PAM 10.3, TMEM16A inh inactive, CHO-K1 Ca antag -4.9, ANO1 activ inactive, NTR1 ag 2.0 and CHO-K1 Ca ag 1.9.
For CCOC(=O)NC(=O)/C(C#N)=N/Nc1ccc(F)cc1 the results were CHO-K1 Ca PAM -6.0, TMEM16A inh inactive, CHO-K1 Ca antag 27.3*, ANO1 activ inactive, NTR1 ag 1.1 and CHO-K1 Ca ag 1.0.
CC(C)(C)NC(=O)C1(C)CCC(=O)N1CC(F)(F)F (stereo unspecified) was read as CHO-K1 Ca PAM -0.1, CHO-K1 Ca antag 23.7* and CHO-K1 Ca ag -0.1.
For CN1CCN(c2cc(CNC[C@H]3O[C@@H](n4cnc5c(=O)[nH]c(N)nc54)[C@H](O)[C@@H]3O)ccc2F)CC1 the results were CHO-K1 Ca PAM 4.2, CHO-K1 Ca antag -14.7 and CHO-K1 Ca ag 0.2.
`O=C(CN1CCOCC1)Nc1ncc(Cc2cccc3ccccc23)s1` gave CHO-K1 Ca PAM 22.8, TMEM16A inh 25*, CHO-K1 Ca antag -34.2, ANO1 activ inactive, NTR1 ag 3.9 and CHO-K1 Ca ag 5.7.
For O=C(CSc1nnc(SCc2ccccc2)s1)NNC(=S)Nc1ccccc1 the results were CHO-K1 Ca PAM -15.8, TMEM16A inh inactive, CHO-K1 Ca antag 28.8*, ANO1 activ inactive, NTR1 ag 2.9 and CHO-K1 Ca ag 0.2.
Screening CCN(CC(=O)Nc1ccc2c(c1)OCCO2)C(=O)COc1ccc(C(C)=O)cc1 returned CHO-K1 Ca PAM 9.9, CHO-K1 Ca antag -3.9 and CHO-K1 Ca ag 1.3.
For Cc1c(OCC(=O)N(C)C)ccc2c3c(c(=O)oc12)CCCCC3 the results were CHO-K1 Ca PAM -12.8, TMEM16A inh inactive, CHO-K1 Ca antag 25.2*, ANO1 activ inactive, NTR1 ag -0.6 and CHO-K1 Ca ag 0.7.
`CCN(CC)CCCCCOc1ccccc1OC` gave CHO-K1 Ca PAM -7.4, TMEM16A inh 25*, CHO-K1 Ca antag -11.3, ANO1 activ inactive, NTR1 ag -0.3 and CHO-K1 Ca ag 0.4.
For CCc1ccc(CN(C)CC(=O)Nc2ccc(S(=O)(=O)N3CCOCC3)cc2)cc1 the results were CHO-K1 Ca PAM 21.7, CHO-K1 Ca antag -20.7, ANO1 activ inactive, NTR1 ag 2.0 and CHO-K1 Ca ag 7.5.
O=C(CCCn1c(=O)[nH]c2cc(Cl)ccc2c1=O)NC1CCCCCC1 was read as CHO-K1 Ca PAM -3.2, TMEM16A inh 25*, CHO-K1 Ca antag -11.2, ANO1 activ inactive, NTR1 ag -1.1 and CHO-K1 Ca ag 0.3.
Cc1cccc(N2CCN(C(=O)c3ccc4c(c3)OCCO4)CC2C)c1 (stereo unspecified) was read as CHO-K1 Ca PAM -1.8, TMEM16A inh inactive, CHO-K1 Ca antag -9.0, ANO1 activ inactive, NTR1 ag 2.0 and CHO-K1 Ca ag 0.3.
CCc1nc2c(OCc3ccccc3)cccn2c1N(C)C(=O)C(C)C was read as CHO-K1 Ca PAM -12.1, CHO-K1 Ca antag 10.8 and CHO-K1 Ca ag -0.3.
COCCNc1nc(NCc2ccc(C(C)C)cc2)c2sccc2n1 was read as CHO-K1 Ca PAM 15.8, CHO-K1 Ca antag 3.0 and CHO-K1 Ca ag 5.9.
